Compound activity from PubChem BioAssay.
In the library only some 7.8% were active in any assay of this set; here they are far more common.
HCV inhibitor: blocks hepatitis C virus. Huh7.5.1 HCVcc-Cre infection, luciferase reporter, 44 h. Potency, µM (titrated, usually from 41.8 µM), inactives show at the top dose activity change, negative = inhibition, usual class: inhibitors. hit rate 3.4% among 340,000; active means well fitted inhibition curve with a large enough effect; inconclusive means small, poorly fitted or top-dose-only effect, or another doubt; inactive means no such curve, though single readings can be large or run the other way; further: potency means the concentration at half of the fitted maximal effect
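Reporter virus HCVcc-Cre (~0.5 moi) infects cells exposed to compound; seeding density 1,000 cells/well with 4 h settling beforehand. Luminescence, 15 sec read, taken 44 h post-infection following a 15 min RT substrate incubation.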
VACV Venus inh: inhibitors of vaccinia virus (Venus reporter). Vaccinia virus Venus reporter expression, fluorescence. Potency, µM (titrated, usually from 36.5 µM), for inactives: at the highest dose activity change, negative = inhibition, actives largely listed as inhibitors. hit rate 0.46% among 330,000; calls by dose curve; tested in A549 cells; further: potency means the concentration at half of the fitted maximal effect; nearly all actives have a fitted effect of over 30% in size
LASV entry inh: Lassa virus entry inhibition | Lassa virus pseudotype entry inhibition, cell reporter | Potency, µM (highest dose often 37.9 µM), for inactives: at the highest dose activity change, negative = inhibition, actives largely listed as inhibitors | hit rate 1.2% among 300,000 | AID 540256; calls by dose curve; tested in HEK293 cells; further: potency means the concentration at half of the fitted maximal effect; nearly all actives have a fitted effect of over 50% in size
Marburg entry inh: Marburg virus entry inhibition. Marburg virus pseudotyped entry inhibition, cell reporter. Potency, µM (top dose mostly 37.8 µM), for the others: top-dose activity change, negative = inhibition, usual class: inhibitors. hit rate 1.8% among 300,000. AID 540276; calls by dose curve; tested in HEK293 cells; further: potency means the concentration at half of the fitted maximal effect
HCMV inh: blocks human cytomegalovirus replication; HFF cells, HCMV-luciferase reporter, 72 h; active compounds read low; activity change, negative = inhibition, % at 57.5 µM; hit rate 4.5% among 410,000; in the data active means activity change below about -60%; inconclusive means no clear call, values can overlap the other calls; inactive means above about -39%
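After 16 h attachment at 37C, HFF cells received test compound and HCMV-luciferase (1 PFU/cell); reporter luminescence read 72 h later, data normalized against buffer-only and known inhibitor Salinomycin.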
VACV mCherry inh: inhibitors of vaccinia virus infection (mCherry reporter signal); Potency, µM (top dose mostly 36.5 µM), for the others: top-dose activity change, negative = inhibition, usual class: inhibitors; hit rate 0.63% among 310,000; Vaccinia virus mCherry reporter infection, fluorescence; calls by dose curve; tested in A549 cells; further: potency means the concentration at half of the fitted maximal effect; nearly all actives have a fitted effect of over 35% in size
Numbers without * were called inactive; i = inactive; ? = inconclusive; nt = no result given; [ ] = another dose, or the depositor's remark. On the % scale 0 is the no-effect control and ±100 the full control effect.

SMILES | HCV inhibitor | VACV Venus inh | LASV entry inh | Marburg entry inh | HCMV inh | VACV mCherry inh
CCOc1ncccc1C(=O)N1CCN(c2cccc(C)c2C)CC1 | ? | ? | ? | ? | -96.0* | -12.0%
O=C(Cn1ccn(-c2ccc(F)c(F)c2)c(=O)c1=O)Nc1ccccc1F | nt | -1.3% | 9.3%[46.1 µM] | nt | -6.2 | -8.4%
CCn1c(=O)cc(OCC(=O)N(C)c2ccc(OC)cc2)c2ccccc21 | nt | -2.7% | -1.3%[46.1 µM] | -14.1%[46.1 µM] | -71.7* | -10.2%
C[C@@H]1CNC(=O)c2c(C(=O)Nc3ccc(CNC(=O)OC(C)(C)C)cc3)ncn21 | nt | ? | nt | nt | -65.5* | ?
COc1ccc(Nc2nc(OC)nc(OC)n2)cc1 | 4.9% | nt | nt | nt | -26.3 | nt
c1ccc(-c2nnc(SCc3nc4ccccc4[nH]3)n2Cc2ccco2)cc1 | -8.0% | nt | 8.0% | -11.8% | -68.1* | nt
COc1ccc(Oc2c(-c3ccc(O)cc3O)n[nH]c2C)cc1 | -16.4% | -17.6% | ? | 20.9%[46.1 µM] | 19.8 | -26.0%
O=C(NC1CCCCC1)C(c1ccco1)N(C(=O)c1csnn1)c1ccccc1 (centres undefined) | -0.9% | -16.4% | -6.4%[46.1 µM] | 4.3%[46.1 µM] | 0.9 | i
CCc1cccc(NC(=O)Cn2c(=O)n(CC3CCC(C(=O)NCCc4ccccc4)CC3)c(=O)c3ccccc32)c1 (centres undefined) | nt | -2.7% | 24.4%[46.1 µM] | 6.2%[46.1 µM] | 16.2 | -1.2%
C/C=C/[C@@H]1[C@@H](S(=O)(=O)c2ccccc2)CC(=O)N1Cc1ccccc1 | nt | nt | nt | nt | -6.8 | nt
CCCNC(=O)c1ccc(N2CCC3(CC2)CC(c2ccccc2)=NO3)c([N+](=O)[O-])c1 | ? | -13.7% | nt | nt | -16.2 | -9.1%
CCCCn1c(C)c(C(=O)OCC)c2c(CN3CCOCC3)c(O)ccc21 | 25.1µM* | -16.9% | ? | ? | -29.3 | -22.3%
Cc1ccc(CNC(=O)C2CCN(S(=O)(=O)c3ccc4c(c3)oc(=O)n4C)CC2)cc1 | nt | -7.2% | 2.4%[46.1 µM] | 9.9%[46.1 µM] | 1.9 | -8.7%
O=C(O)CN1C(=O)/C(=C\c2cccc(OCc3ccc(F)cc3)c2)SC1=S | 16.8% | 4.6% | 16.0%[46.1 µM] | -3.4%[46.1 µM] | -11.5 | i
O=C1/C(=C/c2ccncc2)Oc2cc(OS(=O)(=O)c3ccccc3)ccc21 | ? | nt | nt | nt | 1.4 | nt
Cc1ccc2[nH]c(=O)c(CN(CCO)Cc3nnnn3Cc3ccco3)cc2c1 | nt | -13.5% | nt | nt | nt | 11.5%
CCCC[C@]12Cc3cc(OC)c(OC)cc3[C@H](O1)c1c(cc(-c3ccccc3)oc1=O)O2 | nt | nt | nt | -24.8%[14.2 µM] | nt | nt
COc1cc(O)c(C(=O)c2ccccc2)cc1O | nt | -6.6% | nt | nt | nt | ?
CCOc1ccc2nc(N3C(=O)/C(=C/c4ccccc4)NC3=S)sc2c1 | ? | -8.7% | 12.6µM* | ? | 66.6 | 1.8%
CCOc1ccc(/C=C/c2nc(C#N)c(NCc3ccc(OC)cc3)o2)cc1 | nt | ? | ? | 6.1%[46.1 µM] | 8.1 | ?
O=C(/C=C/c1ccccc1Cl)NCc1cccs1 | ? | -12.3% | 18.4µM* | 14.0% | 37.3 | -11.5%
CCOC(=O)C(CC)(CC)C(=O)/C=C/c1cccc(Br)c1 | ? | -26.1% | ? | ? | -75.4* | ?
COc1cccc(CN2C(=O)c3ccccc3Sc3ccc(C(=O)N(C)Cc4ccccc4)cc32)c1 | nt | -2.1% | ? | ? | ? | -9.2%
CC(C)(C)OC(=O)N(CCc1ccccc1)Cc1ccccc1OCc1ccc(NC(=O)C2CCCC2)cc1 | 10.4%[8.37 µM] | -4.2% | nt | nt | -14.6 | 1.6%
COc1cccc(-c2cc3nc(C)cc(N4CCN(C(=O)c5ccoc5)CC4)n3n2)c1 | nt | -16.6% | nt | nt | -15.2 | i
SMILES | HCV inhibitor | VACV Venus inh | LASV entry inh | Marburg entry inh | HCMV inh | VACV mCherry inh
O=C(COC(=O)c1cc([N+](=O)[O-])ccc1N1CCOCC1)Nc1ccc(Cl)cn1 | ? | 28.2µM* | -2.8% | ? | -102.0* | ?
CCC(C(=O)NCc1cc(OC)ccc1OC)n1nc(C)c2sc3ccccc3c2c1=O (centres undefined) | nt | -21.9% | 8.0%[46.1 µM] | -7.0%[46.1 µM] | -17.8 | -13.0%
Cc1cc(C)n(-c2nc(Nc3ccccc3C)nc(-n3nc(C)cc3C)n2)n1 | nt | nt | nt | 1.9% | -97.3* | nt
CN(C)CCNc1cc(N2CCN(C)CC2)ncn1 | nt | -11.4% | nt | nt | nt | -20.5%
C[C@H](NC(=O)OC(C)(C)C)C(=O)N/N=C/C1=Cc2ccccc2OC1 | -16.9% | nt | nt | nt | -78.2* | nt
COc1ccccc1-c1oc2ccccc2c1-c1ccc2cc[nH]c2c1 | 11.2µM* | ? | nt | nt | 13.0 | -26.6%
COc1ccc(C(=O)NCC(c2ccc(N(C)C)cc2)N2CCCC2)cc1 (centres undefined) | nt | ? | -3.6%[46.1 µM] | nt | -26.2 | 5.5%
O=C(Cc1csc(NC(=O)Nc2cccc(Cl)c2)n1)NCc1ccccn1 | ? | -24.2% | -10.0% | ? | 39.0 | ?
Cc1ccc(S(=O)(=O)NCC(Nc2cccc(Cl)c2)c2ccccc2)cc1 (centres undefined) | nt | ? | ? | ? | -103.1* | ?
Cc1ccc(C)c(CN2C(=O)c3ccccc3S(=O)(=O)c3ccc(C(=O)N4CCN(C)CC4)cc32)c1 | ? | -20.8% | ? | 3.7%[46.1 µM] | -34.4 | -22.4%
Cc1ccc(/C=C/c2ccc(N(C)C)cc2)[n+](C)c1 | 3.16µM* | 151.5% | nt | nt | -98.3* | -15.7%
COc1cc(OC)c(NC(=O)c2cc3ccccc3cc2O)cc1Cl | 31.6µM* | -6.9% | ? | ? | -80.6* | -19.3%
